Assay results: PubChem BioAssay (NCI)
Values joined by “and” are separate entries in the source; they are usually repeats but may differ in a detail not shown here. Equal entries are not always repeated. Compounds without any hit were thinned out: in the full panel of roughly 79,000, 15% have a hit. The source holds several records for some structures; these can differ, active in one and inactive in another. Active and inactive are the calls of the source. Rule as the data show it: active = growth inhibition above about 70%; inactive = the rest.

Legend:
[1] = NCI Yeast Anticancer Drug Screen. Data for the rad50 strain (AID 155);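 also: 0% = growth of vehicle-only cultures of the same strain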; details: S. cerevisiae rad50 strain growth inhibition, stronger effect = higher value
Outline: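 Relative growth inhibition (compound vs vehicle) was measured in yeast with a defined repair-gene alteration.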

[2] = NCI Yeast Anticancer Drug Screen. Data for the mec2-1 strain (AID 157); details: S. cerevisiae mec2-1 strain, stronger effect = higher value
Outline: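 Test agents were screened against the mec2-1 yeast strain, with defined DNA repair or cell cycle alteration. Growth was scored as inhibition against vehicle-only controls.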

[3] = NCI Yeast Anticancer Drug Screen. Data for the sgs1 mgt1 strain (AID 161);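 also: 0% = growth of cultures given vehicle only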; details: S. cerevisiae sgs1 mgt1 strain, stronger effect = higher value
Outline: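 Test agents were incubated with a DNA-repair-mutant yeast strain. Growth was then read and compared against vehicle-treated controls.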

[4] = NCI Yeast Anticancer Drug Screen. Data for the cln2 rad14 strain (AID 165);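 also: 0% = growth equal to vehicle treated cultures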; details: S. cerevisiae cln2 rad14 strain, stronger effect = higher value
Outline: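 Growth of compound-exposed yeast (cln2 rad14 genotype) measured and expressed as inhibition relative to vehicle.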

[5] = NCI Yeast Anticancer Drug Screen. Data for the bub3 strain (AID 167); details: S. cerevisiae bub3 mutant strain, stronger effect = higher value
Outline: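 Screening used yeast with an engineered genetic alteration affecting cell cycle control. Compound-exposed cultures were compared with vehicle cultures, and reduced growth was taken as inhibition.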

[6] = NCI Yeast Anticancer Drug Screen. Data for the mlh1 rad18 strain (AID 175); details: S. cerevisiae mlh1 rad18 strain growth inhibition, stronger effect = higher value
Outline: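 In this whole-cell yeast screen, a strain with altered DNA damage repair is challenged with compound, and its growth is measured against matched vehicle-treated controls.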

[7] = at 5.0 µM (retest, dose inferred, filed as 0.5)
[8] = at 50.0 µM (retest, dose inferred, filed as 5.0)

Measured: growth inhibition

CCCCCCN(CCCCCC)C(=O)C1=C(C)NC(C)=C(C(=O)N(CCCCCC)CCCCCC)C1
inactive: [1]; [7] 1% | [1]; [8] 15% | [1]; at 50.0 µM 56.4% | [2]; [7] -16% | [2]; [8] -3% | [2]; at 50.0 µM 4.4% | [3]; [7] -8% | [3]; [8] -1% | [4]; [7] 33% | [4]; [8] 14% | [4]; at 50.0 µM 0.5% | [5]; [7] -5% | [5]; [8] 17% | [5]; at 50.0 µM 34.9% | [6]; [7] -1% | [6]; [8] -13% | [6]; at 50.0 µM 59%
active: [3]; at 50.0 µM 85.2%

OC(CN1CCCC2CCCCC21)c1cc2ccccc2c2ccccc12 (stereo not given)
active: [1]; [8] 97% and 99% | [1]; at 50.0 µM 98.7% and 98.5% | [2]; [8] 80% and 99% | [2]; at 50.0 µM 98.4% | [3]; [8] 98% and 99% | [3]; at 50.0 µM 98.9% and 98% | [4]; [8] 94% and 99% | [4]; at 50.0 µM 99% and 98.2% | [5]; [8] 91% and 99% | [5]; at 50.0 µM 99.2% and 99% | [6]; [8] 99% | [6]; at 50.0 µM 99.2% and 99%
inactive: [1]; [7] 0% and -2% | [2]; [7] 20% and -4% | [3]; [7] -21% and -6% | [4]; [7] -2% | [5]; [7] 0% and -3% | [6]; [7] 13% and 2%

C=C1C(=O)C23OC2C1CCC(=O)C1(C)CC[C@H](OC(C)=O)C(C)(C)[C@H]1CC3=O (stereo not given in full)
inactive: [1]; [8] -2% | [2]; [8] 1% | [3]; [8] 0% | [4]; [8] -1% | [5]; [8] -1% | [6]; [8] -1%
active: [1]; [7] 96% | [1]; at 50.0 µM 99.2% | [2]; [7] 98% | [2]; at 50.0 µM 99.5% | [3]; [7] 98% | [3]; at 50.0 µM 99.5% | [4]; [7] 95% | [4]; at 50.0 µM 99% | [5]; [7] 98% | [5]; at 50.0 µM 99% | [6]; [7] 98% | [6]; at 50.0 µM 99.2%

O=C(NN1CCOC1=O)OCCCl
active: [6]; at 50.0 µM 73.5%
inactive: [1]; [7] -2% | [1]; [8] 2% | [1]; at 50.0 µM 24.7% | [2]; [7] -1% | [2]; [8] -6% | [2]; at 50.0 µM 18.7% | [3]; [7] -8% | [3]; [8] -7% | [3]; at 50.0 µM 34.6% | [4]; [7] 9% | [4]; [8] 0% | [4]; at 50.0 µM 24.6% | [5]; [7] 6% | [5]; [8] 2% | [5]; at 50.0 µM -16.1% | [6]; [7] -1% | [6]; [8] 1%

Nc1cc2ccc(O)cc2c2ccccc12
active: [1]; [8] 81% | [1]; at 50.0 µM 94.8% | [2]; at 50.0 µM 86.2% | [3]; at 50.0 µM 91% | [5]; [8] 89% | [5]; at 50.0 µM 93.4% | [6]; [8] 82% | [6]; at 50.0 µM 94.7%
inactive: [1]; [7] 0% | [2]; [7] 4% | [2]; [8] 51% | [3]; [7] -1% | [3]; [8] 54% | [4]; [7] 1% | [4]; [8] 34% | [4]; at 50.0 µM 67.5% | [5]; [7] 2% | [6]; [7] -1%

O=C1C(CN2CCOCC2)CCCC1CN1CCOCC1 (stereo not given)
active: [1]; [8] 97% | [2]; [8] 98% | [3]; [8] 96% | [4]; [8] 97% | [5]; [8] 95% | [6]; [8] 97%
inactive: [1]; [7] 0% | [1]; at 50.0 µM 12.2% and 1.25% | [2]; [7] 4% | [2]; at 50.0 µM 35% and 33.8% | [3]; [7] 2% | [3]; at 50.0 µM 10.8% and 24.9% | [4]; [7] 3% | [4]; at 50.0 µM 19.1% and -27.2% | [5]; [7] 0% | [5]; at 50.0 µM 1.05% and 69.5% | [6]; [7] 3% | [6]; at 50.0 µM 26.8% and 9.15%

Cc1cccc(Cc2ccccc2Cl)c1O
active: [1]; [8] 93% | [1]; at 50.0 µM 83.2% | [2]; [8] 93% | [3]; [8] 80% | [3]; at 50.0 µM 89.2% | [4]; [8] 84% | [4]; at 50.0 µM 98.6% | [5]; [8] 82% | [5]; at 50.0 µM 89.8% | [6]; [8] 81%
inactive: [1]; [7] 0% | [2]; [7] -1% | [2]; at 50.0 µM 38% | [3]; [7] 1% | [4]; [7] -7% | [5]; [7] -1% | [6]; [7] -2% | [6]; at 50.0 µM 46.2%

CC(=O)OC1OC(CI)C(OC(C)=O)C(OC(C)=O)C1OC(C)=O (stereo not given)
inactive: [1]; [7] 1% | [1]; [8] 38% | [1]; at 50.0 µM 16.1% and 5.95% | [2]; [7] -1% | [2]; [8] 21% | [2]; at 50.0 µM 17% and 12.6% | [3]; [7] -3% | [3]; [8] 19% | [3]; at 50.0 µM 4.55% and -11.6% | [4]; [7] 2% | [4]; [8] 49% | [4]; at 50.0 µM 17.1% and 5.75% | [5]; [7] -5% | [5]; [8] 69% | [6]; [7] -1% | [6]; [8] 25% | [6]; at 50.0 µM 24.4% and 9.3%
19.8% (inactive) and 94% (active): [5]; at 50.0 µM

O=C(Nc1ccc(C(=O)O)c(O)c1)c1ccccc1
inactive: [1]; [7] -2% | [1]; [8] 40% | [1]; at 50.0 µM 1.35% and -5.6% | [2]; [7] -12% | [2]; [8] -26% | [2]; at 50.0 µM 0.7% and -0.4% | [3]; [7] 0% | [3]; [8] 0% | [3]; at 50.0 µM -20% and 3.05% | [4]; [7] -4% | [4]; [8] -5% | [4]; at 50.0 µM -26.9% and 14.5% | [5]; [7] 1% | [5]; [8] 6% | [5]; at 50.0 µM 15.7% and 12.3% | [6]; [7] -3% | [6]; [8] 6% | [6]; at 50.0 µM 8.1% and -3.2%

CC1(C)C(c2ccccc2)=Nc2ccccc21
inactive: [1]; [7] 0% | [1]; [8] 36% | [1]; at 50.0 µM 34.1% | [2]; [7] 3% | [3]; [7] -13% | [3]; [8] 61% | [3]; at 50.0 µM 32.5% | [4]; [7] -2% | [4]; [8] 62% | [4]; at 50.0 µM 38% | [5]; [7] 9% | [6]; [7] -5% | [6]; [8] 46%
active: [2]; [8] 89% | [2]; at 50.0 µM 92.6% | [5]; [8] 94% | [5]; at 50.0 µM 96.7% | [6]; at 50.0 µM 86.2%

Nc1ccc(N=Nc2ccccc2)c(N)n1
inactive: [1]; [7] -166% | [1]; [8] -14% | [1]; at 50.0 µM 38.1% and 16.4% | [2]; [7] -54% | [2]; [8] -20% | [2]; at 50.0 µM 30.4% and 10.7% | [3]; [7] -73% | [3]; [8] 4% | [3]; at 50.0 µM 28.6% and 5.05% | [4]; [7] -72% | [4]; [8] 10% | [4]; at 50.0 µM 9.05% and 19.2% | [5]; [7] -71% | [5]; [8] -26% | [5]; at 50.0 µM 27.2% and 3.75% | [6]; [7] -130% | [6]; [8] -25% | [6]; at 50.0 µM 57.1% and 7.85%

COc1c(CBr)c(CBr)c(OC)c2c1C(=O)c1ccccc1C2=O
inactive: [1]; [7] 33% | [2]; [7] 14% | [2]; at 50.0 µM 63.8% | [3]; [7] 23% | [4]; [7] 2% | [4]; at 50.0 µM 41% | [5]; [7] 9% | [5]; at 50.0 µM 64.2% | [6]; [7] 19%
active: [1]; [8] 99% | [1]; at 50.0 µM 87.2% | [2]; [8] 99% | [3]; [8] 99% | [3]; at 50.0 µM 86.7% | [4]; [8] 99% | [5]; [8] 99% | [6]; [8] 99% | [6]; at 50.0 µM 92.8%

O=S(c1cc(Cl)cc(Cl)c1O)c1cc(Cl)cc(Cl)c1O
inactive: [1]; [7] 66% | [2]; [7] 39% | [3]; [7] 39% | [4]; [7] 40% | [5]; [7] 56% | [6]; [7] 44%
active: [1]; [8] 99% | [1]; at 50.0 µM 99.2% | [2]; [8] 100% | [2]; at 50.0 µM 99.5% | [3]; [8] 100% | [3]; at 50.0 µM 98% | [4]; [8] 99% | [4]; at 50.0 µM 99.5% | [5]; [8] 100% | [5]; at 50.0 µM 99.5% | [6]; [8] 99% | [6]; at 50.0 µM 99.5%

O/N=C/c1cc(I)c(O)c(I)c1
active: [1]; [7] 99% | [1]; [8] 98% | [1]; at 50.0 µM 98.8% | [2]; [7] 97% | [2]; [8] 99% | [2]; at 50.0 µM 98.2% | [3]; [7] 99% | [3]; [8] 99% | [3]; at 50.0 µM 98.8% | [4]; [7] 99% | [4]; [8] 98% | [4]; at 50.0 µM 98.3% | [5]; [7] 99% | [5]; [8] 99% | [5]; at 50.0 µM 98.8% | [6]; [7] 98% | [6]; [8] 98% | [6]; at 50.0 µM 98.5%

Nc1ncnc2c1ncn2C1SC(CO)C(O)C1O (stereo not given)
inactive: [1]; [7] 0% | [1]; [8] 8% | [1]; at 50.0 µM 4.35% and 13.3% and 42.6% | [2]; [7] -6% | [2]; [8] 5% | [2]; at 50.0 µM 32.3% and 4.55% and -7.25% | [3]; [7] 0% | [3]; [8] 7% | [3]; at 50.0 µM 3.2% and 3.55% and 36.1% | [4]; [7] -4% | [4]; [8] -4% | [4]; at 50.0 µM 11.2% and 44.8% and 2.35% | [5]; [7] -3% | [5]; [8] -7% | [5]; at 50.0 µM -21.4% and -3.85% and -4.3% | [6]; [7] 13% | [6]; [8] 25% | [6]; at 50.0 µM 14.7% and 4.75% and -3.25%
